# Measured values from PubChem BioAssay (NCATS).
# Inconclusive results are not listed. Activity calls are given as the source filed them. The call rests on the fitted dose curve; in most records, active means well fitted cell-killing curve with a large enough effect; inconclusive means small, poorly fitted or top-dose-only effect, or effect the other way; inactive means no such curve, though single readings can be large or run the other way.
# Assay: Quantitative High-Throughput drug screen in 47 multiple myeloma cell lines against the NCATS MIPE library collection: KMS34_JCRB cell viability assay (AID 1918985); further: nearly all actives have a fitted effect of over 40% in size
# Details: KMS34 myeloma viability, CellTiter-Glo ATP luminescence, 48 h; series mostly up to 45.8 µM; viability, percent of control: at the top concentration
# From the text: PI: Beverly A. Mock Ph.D.
# Laboratory of Cancer Biology and Genetics,
# Center for Cancer Research, National Cancer Institute,
# National Institute of Health, Bethesda, Maryland
# Drug resistance and disease progression are common in multiple myeloma (MM) patients, underscoring the need for new therapeutic combinations. […] We hypothesized that effective combinations would reduce MYC expression and enhance p16 activity. […] These preclinical data identify potentially useful drug combinations for evaluation in drug-resistant MM and reveal potential mechanisms of combined drug sensitivity.
# Described herein is the primary MIPE qHTS used to cherrypick compounds. Validated compounds were then further tested for potential synergistic activiy.
# [1] Peat TJ, Gaikwad SM, Dubois W, Gyabaah-Kessie N, Zhang S, Gorjifard S, Phyo Z, Andres M, Hughitt VK, Simpson RM, Miller MA, Girvin AT, Taylor A, Williams D, D'Antonio N, Zhang Y, Rajagopalan A, Flietner E, Wilson K, Zhang X, Shinn P, Klumpp-Thomas C, McKnight C, Itkin Z, Chen L, Kazandijian D, Zhang J, Michalowski AM, Simmons JK, Keats J, Thomas CJ, Mock BA. Drug combinations identified by high-throughput screening promote cell cycle transition and upregulate Smad pathways in myeloma. Cancer Lett. 2023 Aug 1;568:216284. doi: 10.1016/j.canlet.2023.216284. Epub 2023 Jun 24. PMID: 37356470; PMCID: PMC10408729.
# SEQUENCE No. (e.g., 1, 2, 3, etc.); […] (e.g., Cells, Incubation, Reagent, etc.); VALUE and DESCRIPTION.
# 1; Cells; 5 uL; white, solid bottom 1536-well Greiner assay plate.
# 2; Compounds; 23 nL; Kalypsis pin tool (Wako USA) equipped with a 1536-well pin head to transfer to the assay plates.
# 3; Incubation; 48 hours; 37C incubation.
# 4; Reagent;5uL; CellTiter Glo (Promega).
# 5; Detector; 425V; Luminescence; Viewlux PerkinElmer.
# NOTES (numbers refer to Sequence numbers above)
# 1. The cell-based screening methods employed in this study were like those previously published. Briefly, the corresponding myeloma cell lines were screened in 1,536-well plates with 500 cells, 5-uL per well for inhibition of cell viability (assessed by measuring ATP levels with CellTiterGlo).
# 2. NCATS MIPE 4.0 library of approved and investigational drugs were added using the Kalypsis pin tool. Wells treated with DMSO only for 100% viability and media only for 0% viability were used as controls.
# 3. The assay plates were covered and incubated for 48 hours in a 37C, 5% CO2 incubator with controlled humidity.
# 4. After 48 hours, CellTilter-GloTM luminescent substrate mix (Promega) reagent was added to the assay plate and plates we incubated for 5 min at room temperature.
# 5. Signal was measured as median relative luminescence units on a ViewLux (PerkinElmer) multiplate reader.
# [1] Heske CM, Davis MI, Baumgart JT, Wilson K, Gormally MV, Chen L, Zhang X, Ceribelli M, Duveau DY, Guha R, Ferrer M, Arnaldez FI, Ji J, Tran HL, Zhang Y, Mendoza A, Helman LJ, Thomas CJ. Matrix Screen Identifies Synergistic Combination of PARP Inhibitors and Nicotinamide Phosphoribosyltransferase (NAMPT) Inhibitors in Ewing Sarcoma. Clin Cancer Res. 2017 Dec 1;23(23):7301-7311. doi: 10.1158/1078-0432.CCR-17-1121. Epub 2017 Sep 12. PMID: 28899971; PMCID: PMC6636827.
# Potency means the concentration at half of the fitted maximal effect.
Compound,Potency,"viability, percent of control"
FC(F)c1nc2ccccc2n1-c1nc(N2CCOCC2)nc(N2CCOCC2)n1,1.32 µM (active),–
CC[C@H](CC[C@@H](C)[C@H]1CC[C@H]2[C@@H]3CC=C4C[C@@H](O)CC[C@]4(C)[C@@H]3CC[C@]12C)C(C)C,–,98.1% (inactive)
CN(C)c1ccc(C(=O)NCCCCCCC(=O)NO)cc1,0.662 µM (active),–
Cn1cc(C=CC(=O)c2cccc(F)c2)cc1C=CC(=O)NO,16.6 µM (active),–
c1cncc(CN2CCC(n3ncc4c(N5CCOCC5)nc(-c5ccc6[nH]ccc6c5)nc43)CC2)c1,5.9 µM (active),–
C[C@H]1COc2c(N3CCN(C)CC3)c(F)cc3c(=O)c(C(=O)O)cn1c23,–,103% (inactive)
COc1cc(OC)c(NC(=O)Nc2cc(C)on2)cc1Cl,–,110% (inactive)
COC[C@H](NC(=O)c1cnc(C)s1)C(=O)N[C@@H](COC)C(=O)N[C@@H](Cc1ccccc1)C(=O)[C@@]1(C)CO1,0.0743 µM (active),–
CC(=O)ON=C1C(c2c(O)[nH]c3cc(Br)ccc23)=Nc2ccccc21,4.69 µM (active),–
CC(=O)O[C@]1(C(C)=O)CC[C@H]2[C@@H]3C=C(C)C4=CC(=O)CC[C@]4(C)[C@@H]3CC[C@@]21C,–,58.7% (inactive)
CN(C)CC[C@H](c1ccc(Cl)cc1)c1ccccn1,–,113% (inactive)
C=C(C)[C@@H]1CC[C@]2(C)CC[C@]3(C)[C@H](CC[C@@H]4[C@@]5(C)CC[C@H](O)C(C)(C)[C@H]5CC[C@]43C)[C@@H]12,–,116% (inactive)
C[C@@H]1CC[C@@]2(OC1)OC1CC3C4CC=C5CC(O)CCC5(C)C4CCC3(C)C1[C@@H]2C (stereo not given in full),–,128% (inactive)
OCc1ccccc1O[C@@H]1O[C@H](CO)[C@H](O)[C@H](O)[C@H]1O,–,88.7% (inactive)
Cc1coc2c1C(=O)C(=O)c1c-2ccc2c(C)cccc12,0.166 µM (active),–
C[C@H]1[C@@H](OC(=O)CCC(=O)O)O[C@@H]2O[C@@]3(C)CC[C@@H]4[C@H](C)CC[C@@H]1[C@@]24OO3,1.32 µM (active),–
Cc1cnc(Nc2ccc(N3CCN(C)CC3)cc2)nc1Nc1cccc(S(=O)(=O)NC(C)(C)C)c1,2.35 µM (active),–
CC(C)NC[C@@H](C(=O)N1CCN(c2ncnc3c2[C@H](C)C[C@H]3O)CC1)c1ccc(Cl)cc1,14.8 µM (active),–
Nc1ncn([C@@H]2O[C@H](CO)[C@@H](O)[C@@H]2O)c(=O)n1,11.8 µM (active),–
COc1ccc(C[C@@H](C)[C@@H](C)Cc2ccc(OC)c(OC)c2)cc1OC,0.132 µM (active),–

Compound,Potency,"viability, percent of control"
COc1cc(C)c(C=CC(C)=CC=CC(C)=CC(=O)O)c(C)c1C,–,83.8% (inactive)
C[C@H]1O[C@H](O[C@H]2[C@H](O)[C@@H](O)[C@@H](O[C@H]3[C@H](O)[C@@H](O)C(O)O[C@H]3CO)O[C@H]2CO)[C@H](O)[C@@H](O)[C@H]1N[C@H]1C=C(CO)[C@@H](O)[C@H](O)[C@@H]1O (stereo not given in full),–,109% (inactive)
COc1cc(C=CC(=O)CC(=O)C=Cc2ccc(O)c(OC)c2)ccc1O,6.79 µM (active),–
COc1cc([C@@H]2c3cc4c(cc3[C@H](O)[C@H]3COC(=O)[C@@H]23)OCO4)cc(OC)c1OC,0.0833 µM (active),–
CNC(=O)Nc1ccc(-c2nc(N3CC4CCC(C3)O4)c3cnn(C4CCC5(CC4)OCCO5)c3n2)cc1,0.0187 µM (active),–
O=C(C[C@@H]1CC=CCCC(=O)O[C@H](c2ccccc2)CNC1=O)NCc1ccc(Cl)cc1,–,104% (inactive)
OCCN1C[C@H](O)[C@@H](O)[C@H](O)[C@@H]1CO,–,104% (inactive)
Cc1cnc(Nc2ccc(CN3CCOCC3)cc2)nc1Nc1cccc(S(=O)(=O)NC(C)(C)C)c1,2.35 µM (active),–
Nc1cccc2c1C(=O)N(C1CCC(=O)NC1=O)C2=O (stereo not given),0.0021 µM (active),–
Cc1cnc(NC(=O)Nc2cc(Br)c(C)cc2OC[C@@H]2CNCCO2)cn1,3.32 µM (active),–
COc1ccc(C(C)=O)c(O)c1,–,95.6% (inactive)
O=C(O)CCCCC(CCSCc1ccccc1)SCc1ccccc1 (stereo not given),–,111% (inactive)
CCCCCN=C(N)NN=Cc1c[nH]c2ccc(OC)cc12,7.43 µM (active),–
C=CC(=O)Nc1cccc(Nc2nc(NC3CCC(N(C)C)CC3)nc3c2ncn3C(C)C)c1 (stereo not given),1.05 µM (active),–
O=C1CSC(=O)N1C(CCc1ccncc1)COc1ccc(-c2cccc([N+](=O)[O-])c2)cc1 (stereo not given),8.33 µM (active),–
Cc1ncc(-c2ccnc(Nc3ccc(S(C)(=O)=O)cc3)n2)n1C(C)C,1.87 µM (active),–
NC(=O)c1ncn([C@@H]2O[C@H](CO)[C@@H](O)[C@@H]2O)c1O,–,83.8% (inactive)
CN1CCCN(C(=O)c2cccc(-c3ccc(C=C4C(=O)Nc5ccc(Cl)cc54)o3)c2)CC1,16.6 µM (active),–
Cc1ccccc1C(=O)Nc1ccc(C(=O)N2CCCC(O)c3cc(Cl)ccc32)c(C)c1 (stereo not given),–,99.9% (inactive)
CC(=O)NC(CS)C(=O)O (stereo not given),–,93.6% (inactive)
